Measured values: ChEMBL document CHEMBL3433997, “St. Jude Leishmania screening dataset” (2016)

target: Solute carrier family 2, facilitated glucose transporter member 1 (Homo sapiens) (UniProt P11166); assay: ST_JUDE_LEISH: Cytotoxicity at 2uM final concentration against transgenic Leishmania Mexicana promastigotes LmGLUT1 that are glucose transport deficient and complemented with the human glucose transporter GLUT1. Activity is measured by DNA content using SYBR green in vitro; format: functional
Sequence (P11166 whole entry): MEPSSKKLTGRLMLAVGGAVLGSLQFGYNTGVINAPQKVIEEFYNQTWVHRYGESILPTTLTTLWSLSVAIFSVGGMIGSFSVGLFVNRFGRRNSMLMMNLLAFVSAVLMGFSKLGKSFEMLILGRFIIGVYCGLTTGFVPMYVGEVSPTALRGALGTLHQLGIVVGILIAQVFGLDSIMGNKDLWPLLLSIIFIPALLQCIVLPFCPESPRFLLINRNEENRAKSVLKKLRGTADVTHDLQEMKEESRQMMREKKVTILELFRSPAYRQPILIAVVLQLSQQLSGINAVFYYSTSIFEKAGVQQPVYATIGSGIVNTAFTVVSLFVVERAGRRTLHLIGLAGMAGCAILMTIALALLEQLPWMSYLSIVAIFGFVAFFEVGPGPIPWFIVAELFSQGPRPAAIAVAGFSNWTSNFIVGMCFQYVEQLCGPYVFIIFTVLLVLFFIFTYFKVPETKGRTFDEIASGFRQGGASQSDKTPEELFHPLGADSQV

**Q.** `CN1CCN(CCCNCc2ccc(Nc3nccc(Nc4ccc(Oc5ccccc5)cc4)n3)cc2)CC1` was tested. Which inhibition did it give?
**A.** Its inhibition is 0.09%.

**Q.** Which inhibition does the source give for `O=C(/C=C/c1ccc(Cl)c(Cl)c1)NCCCCCN1CCC(NC(=O)Nc2cccc(Cl)c2Cl)CC1` here?
**A.** The inhibition was -2.33%.

**Q.** How did the inhibition turn out when `COc1ccc2c(c1C1CCN(CCCCNC(=O)c3ccc(-c4ccc(Cl)cn4)cc3)CC1)CCCC2` was run?
**A.** The inhibition was 2.21%.

**Q.** Which inhibition does the source give for `CN1CCN(c2ccc(Cl)cc2NC(=O)C2COc3ccccc3O2)CC1` (stereo not given) here?
**A.** Its inhibition is 0.88%.

**Q.** Which inhibition does the source give for `Cc1ccc(Nc2nccc(Nc3ccc4c(C)n[nH]c4c3)n2)cc1F` here?
**A.** The inhibition was 3.22%.

**Q.** Which inhibition does the source give for `CN(C)CCOc1ccc2nc(-c3cccc(OCc4ccccc4)c3)[nH]c2c1C#N` here?
**A.** Its inhibition is 2.41%.

**Q.** With `CO/C(=C\C=C\c1cc2cc(Cl)c(Cl)cc2[nH]1)C(=O)NC1CC2CCCC(C1)N2C` (stereo not given) as the compound, how does the inhibition read?
**A.** The inhibition was 1.7%.

**Q.** Which inhibition does the source give for `Cc1cc(N2CCN(CC3CCCCC3)CC2)nc(Nc2ccc(Br)cc2)n1` here?
**A.** The inhibition was 1.47%.

**Q.** Which inhibition does the source give for `Cc1cc(=O)[nH]c2cc(Nc3ccnc(Nc4cccc(C(N)=O)c4)n3)ccc12` here?
**A.** Its inhibition is 3.02%.

**Q.** How did the inhibition turn out when `CC(C)CCNC(=O)C1Cc2c([nH]c3cc(Br)ccc23)C2(CCN(CCc3ccccc3)CC2)N1` (stereo not given) was run?
**A.** The inhibition was 3.44%.

**Q.** With `O=C(NCCCN1CCC(N2CCCCC2)CC1)c1ccc(N2CCOc3ccccc32)s1` as the compound, how does the inhibition read?
**A.** Its inhibition is 1.25%.

**Q.** For `COCCNCc1cccc(-c2ccccc2CN(C(=O)c2ccc3c(c2)OCO3)c2ccc(OC)cc2)c1`, which inhibition is on record?
**A.** The inhibition was 4.69%.

**Q.** How did the inhibition turn out when `N=C(N)NC(=O)Nc1cc(F)c(Cl)c(Cl)c1` was run?
**A.** The inhibition was 12.8%.

**Q.** With `Cc1cc2ccc(/C=C/C(=O)NC3CCC(CCN4CCc5ccc(C#N)cc5CC4)CC3)cc2[nH]1` (stereo not given) as the compound, how does the inhibition read?
**A.** The inhibition was 4.47%.

**Q.** How did the inhibition turn out when `O=C(Nc1ccc(OC2CCN(Cc3ccccc3)CC2)c(Cl)c1)c1ccsc1` was run?
**A.** The inhibition was 2.2%.

**Q.** `COc1cc2nc(NCCc3ccccc3)nc(N(C)Cc3ccccc3)c2cc1OC` was tested. Which inhibition did it give?
**A.** The inhibition was 5.11%.

**Q.** Which inhibition does the source give for `CC(C)(C)c1cc(C(=O)N2CCN(c3ncccc3C(F)(F)F)CC2)n(Cc2ccccc2)n1` here?
**A.** Its inhibition is 5.66%.

**Q.** Which inhibition does the source give for `COC(=O)c1ccc(OCC(O)CO)cc1O` (stereo not given) here?
**A.** Its inhibition is 0.55%.

**Q.** For `Cc1cc(=NN=CC=Cc2ccccc2)c2ccccc2[nH]1`, which inhibition is on record?
**A.** Its inhibition is 1.28%.

**Q.** With `Cc1cccc2nc(-c3ccc(-c4cccc(CN5CCN(c6ccncc6)CC5)c4)cc3)[nH]c12` as the compound, how does the inhibition read?
**A.** Its inhibition is 25.2%.

**Q.** Which inhibition does the source give for `FC(F)(F)c1cccc(Nc2nc(-n3ccnc3)nc(-n3ccnc3)n2)c1` here?
**A.** The inhibition was 1.93%.

**Q.** With `CS(=O)(=O)c1ccc2nc(NC(=O)c3csnn3)sc2c1` as the compound, how does the inhibition read?
**A.** The inhibition was 3.22%.

**Q.** How did the inhibition turn out when `COc1ccc(CNCc2ccc(-c3ccc(-c4nc5cc(F)ccc5[nH]4)cc3)cc2)cc1` was run?
**A.** The inhibition was 5.49%.

**Q.** For `COc1ccc2nccc([C@@H](O)CN3CCC(NCc4nc5ccccc5[nH]4)CC3)c2c1`, which inhibition is on record?
**A.** Its inhibition is 1.84%.

**Q.** With `Nc1nc(O)c2cc(CN(C=O)c3ccc(C(=O)N[C@@H](CCC(=O)O)C(=O)O)cc3)ccc2n1` as the compound, how does the inhibition read?
**A.** The inhibition was 6.36%.

**Q.** `COc1cc2nc(C)nc(Nc3ccc(Oc4ccccc4)cc3)c2cc1OC` was tested. Which inhibition did it give?
**A.** The inhibition was -2.63%.

**Q.** For `CCCCCn1c(Sc2ccc(C#N)c([N+](=O)[O-])c2)nnc1-c1cc(OC)cc(OC)c1`, which inhibition is on record?
**A.** Its inhibition is 13%.

**Q.** Which inhibition does the source give for `CC(=O)Nc1cccc(/C=C/C(=O)N2CCC(N3CCCCC3)CC2)c1` here?
**A.** The inhibition was 2.23%.

**Q.** Which inhibition does the source give for `COc1cccc2c(C)cc(NCc3ccc(Cl)cc3)nc12` here?
**A.** Its inhibition is 4.96%.

**Q.** Which inhibition does the source give for `CC(C)[C@H](NCC(=O)c1ccccc1)C(=O)O` here?
**A.** Its inhibition is -0.14%.

**Q.** `CN(C)c1ccc(-c2cscc2C(=O)NC2CCCN(Cc3cccnc3)C2)cc1` (stereo not given) was tested. Which inhibition did it give?
**A.** The inhibition was -0.4%.

**Q.** For `Cc1ccccc1C1CCN(C2CCC(NC(=O)c3cc4cc(Cl)ccc4o3)CC2)CC1` (stereo not given), which inhibition is on record?
**A.** Its inhibition is 1.84%.

**Q.** For `c1ccc(Oc2cccc(Nc3ccnc4ccccc34)c2)cc1`, which inhibition is on record?
**A.** The inhibition was 8.44%.

**Q.** How did the inhibition turn out when `CCOC(=O)C(CO)NC(=O)c1ccc([N+](=O)[O-])o1` (stereo not given) was run?
**A.** The inhibition was 2.12%.

**Q.** `COCCn1c(C)cc(C(=O)CN2C(=O)NC(C)(c3ccc(C(C)(C)C)cc3)C2=O)c1C` (stereo not given) was tested. Which inhibition did it give?
**A.** Its inhibition is -1.09%.

**Q.** For `Cc1ccc(C(=O)c2oc3ccc4c(C)cc(=O)oc4c3c2C)cc1`, which inhibition is on record?
**A.** The inhibition was -0.73%.

**Q.** How did the inhibition turn out when `Cc1cccn2c(=O)c3cc(C(=O)NC(C)c4ccccc4)c(=N)n(CCc4ccccc4)c3nc12` (stereo not given) was run?
**A.** The inhibition was 12.2%.

**Q.** How did the inhibition turn out when `O=c1cc(NCCCNCc2cc3c(Cl)cccc3s2)[nH]c2ccccc12` was run?
**A.** Its inhibition is -1.61%.

**Q.** For `COC(=O)c1cccc(CNCc2ccc(-c3ccc(-c4nc5ccccc5[nH]4)s3)cc2)c1`, which inhibition is on record?
**A.** The inhibition was 9.31%.

**Q.** How did the inhibition turn out when `COc1ccc(-c2cccc(NC(=O)c3cccc(Cl)c3)c2)cc1CN1CCC(O)CC1` was run?
**A.** The inhibition was 8.59%.
